# According to paper PMC12136788:
# Whole data set: some 5,800 sequences, median “enrichment r” near 0.54, cut for the highest 2% near 16. Only a selection was taken, and the highest values are over-represented in it overall.
# B1: chr11:46542767:46542868:-|CDS|ENSG00000110497|msi1|total|mutant (ssRNA)
# RNA: GGGAGUUCUACAGUCCGACGAUCAACACGCUCCGCAACCUCAGUCUGGGUCCUACCCGCCGCUCUUUGGGAGGGCCUCUGUCCCGCCACCCUUCCCGGUAUCACCGAGAAACCGCUCCUGGGUUGACAGGAUCUGAGUGGACCCAACAGAGGAUUGAGCAUCA
# B2: chrX:21994482:21994713:+|3pUTR|ENSG00000102172|msi1|total|mutant (ssRNA)
# RNA: GGGAGUUCUACAGUCCGACGAUCCAGCUGAAGGAUGGUCCGACAGCACAGCGAAGACUGCUAAAUGCACUGACCCCCCCCAUCCGAAUGUGAUUUUUGUUCCUUUUUAUUUCUCUGUGGGCUUUUGUUUUUGUUUUUGUUUUGCAACAGAGGAUUGAGCAUCA
# B3: chr19:41261474:41261596:+|3pUTR|ENSG00000167601|msi1|total|mutant (ssRNA)
# RNA: GGGAGUUCUACAGUCCGACGAUCUCUAAAGGUCCACAGGUCCCGACUAUCCGGUGCAAUUUCAAGGUUCUAACCCUAUACUGCCGUAUUCUUUGGGGUGCCCCUCUCCUUCUCCGCUAUCAUUGCUUCCUCCUCCCCAACUGUCAACAGAGGAUUGAGCAUCA
# B4: ENSG00000198589:be:win_4151|CDS|ENSG00000198589|bound_else_gene|NA|bound_elsewhere_windowed (ssRNA)
# RNA: GGGAGUUCUACAGUCCGACGAUCCGGCUACACAUGAACUGGAAAAUAUUGAACCUACUCAAGGCCUUUCAAUAGAAGCCUCUGUGACAUUUUUGCAGAGGCUAAUUAGCCUUGUGGAUGUGCUUAUAUUUGCAAGUUCUCUUGCAACAGAGGAUUGAGCAUCA
# B5: ENSG00000198589:be:win_9651|3pUTR|ENSG00000198589|bound_else_gene|NA|bound_elsewhere_windowed (ssRNA)
# RNA: GGGAGUUCUACAGUCCGACGAUCCUUCAAGUGGUCCCUCUUUUUUUCCUACACACUCAGCUCUUCUCUAAAAGCAAGGAUUUGGAAUGAACAAUUCAGUUUGACAGAAAAAGCUGAAUAAAAUGGCAUCUGUAAUUGAAUUGUCAACAGAGGAUUGAGCAUCA
# B6: chr13:20822168:20822271:-|CDS|ENSG00000132953|unk|total|mutant (ssRNA)
# RNA: GGGAGUUCUACAGUCCGACGAUCUCGAAAAAUCAGAGAAGAUUCAGAUAUGGCACAAGAUUCUCUGCAGUGCCUUGCCCAGUCCGCUUCUCUUCAUGGACCCAUCUUCCCAGAUGAAGGAUCACAAGUUGAUUAUCCCGCACACAACAGAGGAUUGAGCAUCA
# Target: MSI1 full-length (mouse, UniProt Q61474 1-362)
# Sequence (Q61474 whole entry): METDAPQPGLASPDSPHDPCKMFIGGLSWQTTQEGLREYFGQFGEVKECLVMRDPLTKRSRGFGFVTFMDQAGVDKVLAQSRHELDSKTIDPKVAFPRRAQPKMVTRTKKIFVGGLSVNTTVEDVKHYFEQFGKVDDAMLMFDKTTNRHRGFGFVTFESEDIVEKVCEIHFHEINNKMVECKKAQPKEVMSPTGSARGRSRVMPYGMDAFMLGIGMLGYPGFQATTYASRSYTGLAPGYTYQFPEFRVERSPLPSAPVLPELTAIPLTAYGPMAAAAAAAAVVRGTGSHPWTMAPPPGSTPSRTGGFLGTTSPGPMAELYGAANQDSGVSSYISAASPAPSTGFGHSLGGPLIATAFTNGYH
# Test: nsRBNS (natural sequence RNA bind-n-seq); RBNS binding buffer (assumed for nsRBNS): 25 mM Tris pH 7.5, 150 mM KCl, 3 mM MgCl2, 0.01% Triton X-100, 500 ug/ml BSA, 20 U/ml SUPERase-In, 4 C; UNK is unkempt and MSI1 is Musashi-1; names of the RNAs are library labels; protein concentration not given here; high values mean tight binding
row,Binder,binding signal [enrichment R]
1,B1,0.529
2,B2,0.697
3,B3,0.848
4,B4,0.181
5,B5,0.318
6,B6,0.303
